Results filed as inconclusive are left out. Active and inactive are the calls of the source. Rule for the calls, unless noted: active = hit-call score of the fitted dose curve at least 0.9, where 1 is the maximum; inconclusive = response in the unintended direction; inactive = score below 0.9.
Assays:
[1] = system: SRY-box transcription factor 17 (SOX17) Protein Expression, Deisenroth Lab, SOX17 (gene 64321); assay: CCTE_Deisenroth_DEVTOX-GLR_legacy_Sox17: (Legacy) CCTE's DevTox GLR-Endo Assay Evaluation of SRY-box transcription factor 17 (SOX17) Protein Expression, Deisenroth Lab (AID 2284341; active = hit-call score of the fitted dose curve at least 0.9, where 1 is the maximum; inactive = score below 0.9); settings: actives raise or lower the signal
Method in brief: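 RUES2-GLR human pluripotent cells, seeded 24 h, then differentiated 48 h in defined media with two chemical exposures 24 h apart (1 nM - 200 uM, 10 points). Sox17+ fraction from high-content fluorescence imaging; bidirectional fit versus 0.2% DMSO.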

[2] = system: SRY-box transcription factor 2 (SOX2) Protein Expression, Deisenroth Lab, SOX2 (gene 6657); assay: CCTE_Deisenroth_DEVTOX-GLR_legacy_Sox2: (Legacy) CCTE's DevTox GLR-Endo Assay Evaluation of SRY-box transcription factor 2 (SOX2) Protein Expression, Deisenroth Lab (AID 2284346; active = hit-call score of the fitted dose curve at least 0.9, where 1 is the maximum; inactive = score below 0.9)
Method in brief: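 RUES2-GLR human pluripotent cells were differentiated for 48 h with two chemical doses 24 h apart, over 1 nM-200 uM. Sox2+ cells were those above 5x BMAD of the endoderm-control median; percent Sox2+ minus the 0.2% DMSO median was used, from n=4 replicates.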

[3] = IUF_NPC1_cytotoxicity_72hr: Cytotoxicity Assessment at 72 hours in the Leibniz Research Institute for Environmental Medicine (IUF) Neural Progenitor Cell Proliferation Assay (NPC1) (AID 2284332);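 note: rising LDH signal means more cytotoxicity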
Method in brief: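 Spheres of primary human neural progenitors are plated one per well on day 0 in growth-factor medium and dosed at once. After three days at 37C, supernatant LDH is measured fluorimetrically via resazurin reduction.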

[4] = CCTE_Mundy_HCI_iCellGluta_NOG_NeuronCount: CCTE's Neurite Outgrowth Assay in iCellGluta cells for Neuron Count, Mundy Lab (AID 2284340);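 note: cells fixed about 48 h after compound addition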
Method in brief: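 Neuron count read by automated high-content imaging of Hoechst 33342 and betaIII-tubulin/Alexa Fluor-488 labelling in human iPSC glutamatergic neurons. Activity fitted relative to DMSO.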

[5] = CCTE_Mundy_HCI_iCellGluta_NOG_NeuriteCount: CCTE's Neurite Outgrowth Assay in iCellGluta cells for Neurite Count, Mundy Lab (AID 2284342);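 note: chemical exposure about 48 hours starting 2 hours after plating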
[6] = system: SRY-box transcription factor 2 (SOX2) Protein Expression, Deisenroth Lab, SOX2 (gene 6657); assay: CCTE_Deisenroth_DEVTOX-GLR_Endo_SOX2: CCTE's DevTox GLR-Endo Assay Evaluation of SRY-box transcription factor 2 (SOX2) Protein Expression, Deisenroth Lab (AID 2284412)
Method in brief: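 RUES2-GLR human pluripotent cells were seeded 24 h, then differentiated 48 h with two chemical exposures 24 h apart. Cells were fixed, nuclei stained and imaged by high-content microscopy. Endpoint is %SOX2+ cells over cell count, minus 0.2% DMSO control; 10-point series 1 nM–200 uM.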

[7] = VALA_MIGHUV1_ScratchOnly_WoundArea: VALA Sciences human Umbilical Vein Endothelial Cell Migration (MIGHUV) Assay, Area of Scratch Wound Inhibited Recovery (AID 2284336)
Method in brief: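 HUVEC monolayers (9000 cells/well) were scratched after 24 h, dosed within 30 min (six concentrations, triplicate, 0.1% DMSO), allowed 24 h recovery, then fixed. Hoechst-stained nuclei in the wound imaged; cytochalasin D as reference.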

[8] = VALA_TUBIPS_Agonist_CellCount: Viability Assessment in the VALA Sciences human iPS-derived Endothelial Tubule Formation (TUBIPS) Agonism Assay (AID 2284338)
[9] = VALA_TUBHUV_Agonist_TubuleLength: VALA Sciences human Umbilical Vein Endothelial Tubule Formation (TUBHUV) Agonism Assay (AID 2284337)
Method in brief: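 HUVEC co-cultured with fibroblasts (1:3) 3 days in 10 ng/ml VEGF, then 3 days with compound plus VEGF; 0.1 % DMSO neutral control. Fixed, nuclear and CD31 stained; tubule length by fluorescence imaging.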

[10] = VALA_TUBIPS_Antagonist_CellCount: Viability Assessment in the VALA Sciences human iPS-derived Endothelial Tubule Formation (TUBIPS) Antagonism Assay (AID 2284335)

Structure (SMILES): CC1=C(/C=C/C(C)=C/C=C/C(C)=C/CO)C(C)(C)CCC1
- AC50 [1]: 33.5 µM (active)
- AC50 [2]: 55.7 µM (active)

Structure (SMILES): C[Si]1(C)O[Si](C)(C)O[Si](C)(C)O[Si](C)(C)O1
- outcome [3]: inactive
- outcome [4]: inactive
- outcome [5]: inactive

Structure (SMILES): COc1cccc2c1C(=O)c1c(O)c3c(c(O)c1C2=O)C[C@@](O)(C(=O)CO)C[C@@H]3O[C@H]1C[C@H](N)[C@H](O)[C@H](C)O1
- AC50 [1]: 4.93 µM (active)
- AC50 [2]: 0.107 µM (active)
- AC50 [6]: 2.25 µM (active)

Structure (SMILES): Cc1cc(NC(=O)C(=O)O)cc(C)c1Oc1ccc(O)c2c1CCC2
- outcome [7]: inactive
- outcome [8]: inactive

Structure (SMILES): CCCc1cc(=O)[nH]c(=S)[nH]1
- outcome [7]: inactive
- outcome [9]: inactive
- outcome [8]: inactive
- outcome [1]: inactive
- outcome [2]: inactive

Structure (SMILES): Oc1ccc2ccccc2c1N=Nc1ccccc1
- outcome [10]: inactive
- outcome [7]: inactive
- outcome [9]: inactive
- AC50 [8]: 31.9 µM (active)

Structure (SMILES): O=c1[nH]cc(F)c(=O)[nH]1
- AC50 [1]: 8.47 µM (active)
- AC50 [2]: 22 µM (active)
- AC50 [6]: 34.3 µM (active)

Structure (SMILES): CC(=O)Oc1ccccc1C(=O)O
- outcome [3]: inactive
- outcome [4]: inactive
- outcome [1]: inactive
- outcome [5]: inactive
- outcome [2]: inactive
- outcome [6]: inactive

Structure (SMILES): COc1ccc2c(c1)c(CC(=O)O)c(C)n2C(=O)c1ccc(Cl)cc1
- AC50 [1]: 15.5 µM (active)
- AC50 [2]: 17 µM (active)
- AC50 [6]: 6.34 µM (active)

Structure (SMILES): OC[C@@H](O)[C@@H](O)[C@H](O)[C@H](O)CO
- outcome [3]: inactive
- outcome [10]: inactive
- outcome [9]: inactive
- outcome [8]: inactive
- outcome [5]: inactive

Structure (SMILES): CCCCC(CC)COC(=O)CC(C(=O)OCC(CC)CCCC)S(=O)(=O)O (stereo not given)
- outcome [10]: inactive
- AC50 [7]: 74.5 µM (active)
- AC50 [9]: 14.9 µM (active)
- AC50 [8]: 77.8 µM (active)

Structure (SMILES): O=c1c(O)c(-c2ccc(O)c(O)c2)oc2cc(O)cc(O)c12
- outcome [10]: inactive
- outcome [7]: inactive
- outcome [9]: inactive

Structure (SMILES): COC(=O)c1ccc(O)cc1
- outcome [10]: inactive
- outcome [8]: inactive

Reference: PubChem BioAssay (EPA / NIEHS)
